From PubChem
esBAF inh: Bmi1 luciferase reporter increase in mESCs, primary screen, esBAF inhibitor project, mouse ES cells, Bmi1 luciferase knock-in, single point. AID 602393, 2012. 2% of 350,000 active. 24 h; 100% = twice the neutral-well signal. reporter increase, % at 12.5 µM; in the data active means activation above about 40%; inconclusive means no clear call, values can overlap the other calls;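 further: a rise in the Bmi1 reporter signal indicates esBAF inhibition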
Ecoli rRNA inh: reduced GFP signal of wild-type E. coli, primary screen, bacterial rRNA inhibitor project, GFP/RFP fluorescence, OD600, single point; E. coli WT GFP vs humanized-ribosome RFP mutants, 24 h; stronger effect = lower value; DMSO median 0, no signal -100; GFP signal change (wild-type ribosome), % (concentration not given with the values); 1.6% of 350,000 active; AID 720706, 2013;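 active means significant combined selectivity score with lowered wild-type GFP, culture density cut under 30%, mutant RFP and density less affected; inactive means any of these conditions unmet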
MLL AF4-AF9 inh: inhibitors of AF4 peptide binding to AF9, primary screen, biochemical, AlphaScreen, biotin-AF4 peptide, FLAG-AF9, single point | Protein AF-9 (Homo sapiens), P42568 | inhibition, % at 10 µM | 0.47% of 350,000 active;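 active means every replicate reaching a set inhibition limit, whatever the replicate mean, cut at about 25% in these data; inconclusive means mean inhibition reaches that limit but some replicates miss it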
Target sequence (P42568 whole entry, looked up): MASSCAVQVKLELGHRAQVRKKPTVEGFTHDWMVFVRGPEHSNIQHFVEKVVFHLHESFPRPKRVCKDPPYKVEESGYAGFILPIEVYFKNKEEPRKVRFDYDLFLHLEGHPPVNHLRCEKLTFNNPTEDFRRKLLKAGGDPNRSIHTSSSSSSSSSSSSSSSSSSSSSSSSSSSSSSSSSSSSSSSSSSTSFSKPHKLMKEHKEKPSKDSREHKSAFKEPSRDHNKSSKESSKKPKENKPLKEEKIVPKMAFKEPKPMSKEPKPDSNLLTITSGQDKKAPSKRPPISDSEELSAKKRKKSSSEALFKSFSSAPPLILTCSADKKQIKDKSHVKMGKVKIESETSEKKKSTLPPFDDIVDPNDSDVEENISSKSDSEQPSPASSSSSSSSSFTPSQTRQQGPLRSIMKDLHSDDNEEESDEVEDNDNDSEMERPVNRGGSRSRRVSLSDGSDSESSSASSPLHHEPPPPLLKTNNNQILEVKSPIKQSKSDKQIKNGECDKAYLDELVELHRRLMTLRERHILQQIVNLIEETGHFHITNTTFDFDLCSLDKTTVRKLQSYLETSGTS
MITF TRPM1 HTS: activators of MITF-driven TRPM1 promoter reporter, primary screen, cell-based, SK-MEL-5, luciferase, single point. SK-MEL-5 TRPM1-promoter luciferase, 24 h; % of positive control, neutral wells = 0. activation, % at 12.5 µM. 0.75% of 300,000 active. AID 588334, 2011;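 active means mean activation of at least 80% with every replicate also reaching 80%; inconclusive means mean reaches 80% but some replicate falls short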
Wnt act: Wnt/beta-catenin pathway activators, primary screen, cell-based, plate reader, single point. Wnt/beta-catenin reporter cell assay, activator. activation, % at 9.35 µM. 1.2% of 300,000 active. AID 743398, 2014; in the data active means activation above about 30%, passing the limit was not always enough; inconclusive means no clear call, values can overlap the other calls
Numbers stand for hits. Sampled rows, rich in hits. Any-hit rate of the full collection: about 3.7%.

O=[N+]([O-])c1ccc(N=NNc2ccccc2)cc1 was read as MITF TRPM1 HTS inactive.
C/C(N)=C(/C#N)C(=O)COC(=O)c1ccccc1C(=O)c1ccc(C)cc1 was read as Ecoli rRNA inh -21, MLL AF4-AF9 inh inactive, MITF TRPM1 HTS inactive and Wnt act inactive.
`Cn1c(=O)c2c(-c3ccccc3)n(-c3cc(C(=O)O)ccc3O)cc2n(C)c1=O` gave esBAF inh inactive, Ecoli rRNA inh inactive, MLL AF4-AF9 inh inactive and Wnt act inactive.
`CSCCC(NS(=O)(=O)c1ccc(C)cc1)C(=O)N1CCN(C(C)=O)CC1` (stereo not drawn) gave esBAF inh inactive, Ecoli rRNA inh inactive, MLL AF4-AF9 inh inactive, MITF TRPM1 HTS inactive and Wnt act inactive.
Screening CC(=O)CSc1ccc(-c2nc3cc(C)c(C)cc3[nH]2)cn1 returned Ecoli rRNA inh inactive, MLL AF4-AF9 inh inactive, MITF TRPM1 HTS inactive and Wnt act inactive.
O=C1C(Cc2ccccc2)Nc2ncnc(N3CCc4ccccc4C3)c2N1Cc1ccc(Cl)cc1 (stereo not drawn) was read as esBAF inh inactive and MITF TRPM1 HTS inactive.
Screening O=C(CCc1c[nH]c2ccccc12)N1CCN(c2ccc(F)cc2)CC1 returned esBAF inh inactive, Ecoli rRNA inh inactive, MLL AF4-AF9 inh inactive, MITF TRPM1 HTS inactive and Wnt act inactive.
For CCCCC(=O)N1CCN(c2nc3ccc(F)cc3s2)CC1 the results were esBAF inh inactive, Ecoli rRNA inh inactive, MLL AF4-AF9 inh inactive, MITF TRPM1 HTS inactive and Wnt act inactive.
CCCC(=O)N1CC2(C1)CN(Cc1nccs1)[C@H](CO)c1[nH]c3cc(OC)ccc3c12 was read as Ecoli rRNA inh inactive and MLL AF4-AF9 inh inactive.
`Cc1cc(-c2nc3c4c5c(sc4[nH]c(=O)n3n2)CCC5)c(C)o1` gave MITF TRPM1 HTS inactive.
Screening O=C(Nc1ccc2c(c1)OCO2)c1ccccn1 returned esBAF inh inactive, MLL AF4-AF9 inh inactive, MITF TRPM1 HTS inactive and Wnt act 46.
`COc1ccc(OCC(=O)NS(=O)(=O)c2ccc(Cl)cc2)cc1` gave esBAF inh inactive, Ecoli rRNA inh inactive, MLL AF4-AF9 inh inactive, MITF TRPM1 HTS inactive and Wnt act inactive.
For COc1cccc(F)c1C(C[N+](=O)[O-])c1c(N)n(C)c(=O)n(C)c1=O (stereo not drawn) the results were Ecoli rRNA inh -24.1, MLL AF4-AF9 inh inactive and Wnt act inactive.
Screening Cc1ccccc1C(=O)c1cccn1CC(=O)NCc1ccccc1 returned esBAF inh inactive, Ecoli rRNA inh inactive, MLL AF4-AF9 inh inactive, MITF TRPM1 HTS inactive and Wnt act inactive.
`CC(=O)N(C)c1ccc(N=NC2C(=O)N(C(N)=S)N=C2C)cc1` (stereo not drawn) gave esBAF inh inactive, Ecoli rRNA inh inactive, MLL AF4-AF9 inh inactive, MITF TRPM1 HTS inactive and Wnt act 52.
For N#Cc1ccc(-c2ccc3c(c2)[C@H]2[C@H](CCN2C(=O)c2ccc(F)cc2)[C@H](CO)N3)cc1 the results were esBAF inh inactive and Ecoli rRNA inh inactive.
`CCN(CC)c1ccc2cc(C(N)=O)c(=O)oc2c1` gave esBAF inh inconclusive, Ecoli rRNA inh inactive, MLL AF4-AF9 inh inactive, MITF TRPM1 HTS inactive and Wnt act inactive.
COc1cccc(/C(C)=N/N=C(\C)c2cccc(OC)c2)c1 was read as esBAF inh 70, Ecoli rRNA inh inactive, MLL AF4-AF9 inh inactive and Wnt act inactive.
Screening COCc1cc(C)nc2sc(C(=O)Nc3cccc(OC)c3)c(N)c12 returned esBAF inh 67, Ecoli rRNA inh inactive, MLL AF4-AF9 inh inactive and Wnt act inactive.
`Cc1ccc(C)c(Nc2nc(N)c3ccccc3n2)c1` gave Ecoli rRNA inh inactive, MLL AF4-AF9 inh inactive, MITF TRPM1 HTS inactive and Wnt act 33.
For O=C(O)c1cccc(Nc2ncnc3c2cnn3-c2ccccc2)c1 the results were esBAF inh inactive and MITF TRPM1 HTS inactive.
`Oc1ccccc1-c1csc(-c2ccccc2)n1` gave esBAF inh 77, Ecoli rRNA inh inactive, MLL AF4-AF9 inh inactive, MITF TRPM1 HTS inactive and Wnt act inactive.
Cc1ccc(/C=C/C(=O)c2ccc(N3CCOCC3)cc2)s1 was read as Ecoli rRNA inh inactive, MLL AF4-AF9 inh inactive, MITF TRPM1 HTS 91 and Wnt act inactive.
For COCCNC(=O)C(c1ccc(F)cc1)N(CCOC)C(=O)CCC(=O)Nc1ccccn1 (stereo not drawn) the results were esBAF inh inactive, Ecoli rRNA inh inactive, MLL AF4-AF9 inh inactive, MITF TRPM1 HTS inactive and Wnt act inactive.
O=C(Cn1c(NCCCO)nc2ccccc21)c1ccc(Cl)cc1Cl was read as esBAF inh inactive, Ecoli rRNA inh inactive, MLL AF4-AF9 inh inactive and Wnt act inactive.
`COc1ccc(Br)cc1/C=C/c1ccc2cccc(O)c2n1` gave esBAF inh inactive, Ecoli rRNA inh inactive, MLL AF4-AF9 inh inactive, MITF TRPM1 HTS inactive and Wnt act inactive.
`CNC(=O)C[C@H]1CC[C@H]2[C@@H](COc3ccc(NC(=O)Nc4ccc(F)c(F)c4)cc3C(=O)N2C)O1` gave esBAF inh inactive, Ecoli rRNA inh inactive and MLL AF4-AF9 inh inactive.
Screening CC/C(O)=C1\C(=O)CCCC1=NCCc1c(C)[nH]c2ccc(C)cc12 returned esBAF inh inactive, Ecoli rRNA inh inactive, MLL AF4-AF9 inh inactive, MITF TRPM1 HTS inactive and Wnt act inactive.
For COc1cc(C(=O)NNC(=S)Nc2ccc(S(N)(=O)=O)cc2)cc(OC)c1OC the results were Ecoli rRNA inh inactive, MLL AF4-AF9 inh inactive, MITF TRPM1 HTS inactive and Wnt act inactive.
COc1cc2cc(CCCOC(=O)c3ccc(F)cc3)oc(=O)c2cc1OC was read as esBAF inh inactive, Ecoli rRNA inh -25, MLL AF4-AF9 inh inactive, MITF TRPM1 HTS inactive and Wnt act inactive.
For O=C(CC(=O)c1ccccn1)c1ccccc1 the results were Ecoli rRNA inh inactive, MLL AF4-AF9 inh inactive, MITF TRPM1 HTS inactive and Wnt act 50.
For COc1ccc(OC)c(N(CC(=O)NN=C2CCN(C)CC2)S(=O)(=O)c2ccccc2)c1 the results were esBAF inh inactive, Ecoli rRNA inh inactive, MLL AF4-AF9 inh inactive, MITF TRPM1 HTS inactive and Wnt act inactive.
Screening COc1ccc(N=CC2=C(O)CC(C)(C)CC2=O)cc1 returned esBAF inh 49.4 and MITF TRPM1 HTS inactive.
Screening Cc1ccc2nc(-c3ccc(NC(=O)CSc4nc(N)cc(=O)[nH]4)cc3)sc2c1 returned esBAF inh inconclusive, Ecoli rRNA inh inactive, MLL AF4-AF9 inh inactive, MITF TRPM1 HTS inactive and Wnt act 56.
`C[C@H](CO)N1C[C@H](C)[C@@H](CN(C)CC2CC2)Oc2ccc(NC(=O)C3CCCCC3)cc2CC1=O` gave esBAF inh inactive, Ecoli rRNA inh inactive and MLL AF4-AF9 inh inactive.
